Results filed as inconclusive are left out. Activity calls are given as the source filed them. Calls follow the shape of the dose curve; as a rule, active = well fitted inhibition curve with a large enough effect; inconclusive = small, poorly fitted or top-dose-only effect; inactive = flat fitted curve, though single readings scatter.

Consider 10 compounds from PubChem BioAssay (NCATS).

Experiment [1] in a line: Drug repurposing screens with cells derived from glioblastoma tumor samples (AID 1345199). Also: nearly all actives have a fitted effect of over 40% in size. The note with it: GBM patient neurospheres viability, ATP luminescence, 48 h. The method, boiled down: (§1)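 Primary testing used CD133+ neurospheres from four GBM patients, seven concentrations, 48 h exposure and ATP-based viability; confirmation added three slower-growing patient lines.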

Another experiment deals with astro (control astrocytes). The description is as above. To be noted: viability, ATP luminescence, 48 h; series mostly up to 45.9 µM. An outline of the steps:
as §1

The mark [2] stands for this setting: at 45.9 µM (top of the series), tumour line B.
Where [3] appears, read: at 45.9 µM (top of the series), tumour line D.
The mark [4] stands for this setting: at 46.1 µM (top of the series), tumour line C.
Setting [5] is: at 20 µM (top of the series), tumour line C.
[6] abbreviates: at 21.2 µM (top of the series), tumour line B.
Setting [7] is: at 21.2 µM (top of the series), tumour line D.
% is scaled to controls: 0 for no effect and ±100 for the full control effect; potency is read from the fitted curve at half-maximal effect.

With `CCCCCCCCCCCC(=O)OC[C@@H](O)C1OC[C@H](O)[C@H]1O` (stereo not given in full), the figures for the activity, negative = cell killing in experiment [1] (setting [2]), in experiment [1] (setting [3]) and in experiment [1] (setting [4]) were -6.52% (inactive), -10.2% (inactive) and -22.6% (inactive), respectively. Moreover, the Potency result in the experiment with astro was “inactive”.
On the same counts, the results for `COc1ccc(-c2noc(CC(=O)O)c2-c2ccc(OC)cc2)cc1` are -13.4% (inactive), -6.66% (inactive), -18% (inactive) and “inactive”.
The matching figures for `Oc1ccc(Cl)c2c1CCC2`: -12.8% (inactive), -3.41% (inactive), -12.7% (inactive) and “inactive”.
Regarding `O=C(O)/C=C/C(=O)Nc1ccc(S(=O)(=O)Nc2nccs2)cc1`, the activity, negative = cell killing in experiment [1] (setting [2]) is -4.39% (inactive); in experiment [1] (setting [3]), -8.87% (inactive); in experiment [1] (setting [4]) it was -5.24% (inactive). In addition, the Potency entry in the experiment on astro was “inactive”.
For the compound `CN(C)CCC(O)(c1ccccc1)c1ccccc1Cl` (stereo not given), the values for the activity, negative = cell killing in experiment [1] (setting [2]) and in experiment [1] (setting [4]) were -11.1% (inactive) and -17.6% (inactive), respectively. The Potency in experiment [1] (tumour line A) is 11.2 µM (active). For the same compound, in the experiment with astro, the Potency result was “inactive”.
Regarding `O=P(O)(O)OP(=O)(O)OP(=O)(O)O`, the activity, negative = cell killing in experiment [1] (setting [2]) is -10.9% (inactive); in experiment [1] (setting [3]), -30.2% (inactive); in experiment [1] (setting [4]), -5.26% (inactive). Also, the Potency result in the experiment on astro is “inactive”.
`C#C[C@]1(O)CC[C@H]2[C@@H]3CCC4=C(CCC(=O)C4)[C@H]3CC[C@@]21C`: the results for the activity, negative = cell killing in experiment [1] (setting [5]), in experiment [1] (setting [6]) and in experiment [1] (setting [7]) were -4.47% (inactive), -8.06% (inactive) and -3.97% (inactive), respectively. In the experiment on astro, the Potency entry was “inactive”.
The matching figures for `CC1CCCC(C)N1NC(=O)c1ccc(Cl)c(S(N)(=O)=O)c1` (stereo not given): -19.6% (inactive), -10.8% (inactive), -17.6% (inactive) and “inactive”.
Turning to `Cc1ncc(C[n+]2csc(CCOP(=O)(O)OP(=O)(O)O)c2C)c(N)n1`, the activity, negative = cell killing is -10% (inactive) in experiment [1] (setting [2]), -6.5% (inactive) in experiment [1] (setting [3]) and 18.5% (inactive) in experiment [1] (setting [4]). Also, the Potency entry in the experiment with astro is “inactive”.
As to `CCc1cn([C@H]2C[C@H](O)[C@@H](CO)O2)c(=O)[nH]c1=O`, the activity, negative = cell killing in experiment [1] (setting [2]) is -28.6% (inactive); in experiment [1] (setting [3]), -5.04% (inactive); in experiment [1] (at 46 µM (top of the series), tumour line A), -8.93% (inactive). In the experiment with astro, the Potency entry is “inactive”.
